Data as given in PubChem BioAssay AID588342 (National Center for Advancing Translational Sciences (NCATS), 2011).
The campaign covered roughly 360,000 compounds. About 25,000 (6.9%) were called active. Not shown: some 9% with an inconclusive outcome. Calls follow the shape of the dose curve; as a rule, active = well fitted inhibition curve with a large enough effect; inconclusive = small, poorly fitted or top-dose-only effect; inactive = flat fitted curve, though single readings scatter. This excerpt belongs to a sample that is enriched for actives.

molecular target: Luciferin 4-monooxygenase (Photinus pyralis) (UniProt P08659); assay: qHTS profiling assay for firefly luciferase inhibitor/activator using purifed enzyme and Km concentrations of substrates (counterscreen for miR-21 project); settings: purified FLuc, luminescence inhibition; series mostly up to 57.5 µM; activity change, negative = inhibition: at the top concentration; also: nearly all actives have a fitted effect of over 55% in size;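 as to activity change, negative = inhibition: plate controls were vehicle for no effect and reference inhibitor for full effect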
How it was run: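 Purified P. pyralis luciferase, 10 nM final, with Km-level 10 uM D-luciferin and 10 uM ATP in 50 mM Tris acetate pH 7.5, 10 mM Mg acetate, 0.01% Tween-20, 0.05% BSA; 6-point qHTS titration about 60 µM downward; luminescence read.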
Potency is read from the fitted curve at half-maximal effect.

Luciferin 4-monooxygenase (Photinus pyralis), sequence (P08659 whole entry, looked up): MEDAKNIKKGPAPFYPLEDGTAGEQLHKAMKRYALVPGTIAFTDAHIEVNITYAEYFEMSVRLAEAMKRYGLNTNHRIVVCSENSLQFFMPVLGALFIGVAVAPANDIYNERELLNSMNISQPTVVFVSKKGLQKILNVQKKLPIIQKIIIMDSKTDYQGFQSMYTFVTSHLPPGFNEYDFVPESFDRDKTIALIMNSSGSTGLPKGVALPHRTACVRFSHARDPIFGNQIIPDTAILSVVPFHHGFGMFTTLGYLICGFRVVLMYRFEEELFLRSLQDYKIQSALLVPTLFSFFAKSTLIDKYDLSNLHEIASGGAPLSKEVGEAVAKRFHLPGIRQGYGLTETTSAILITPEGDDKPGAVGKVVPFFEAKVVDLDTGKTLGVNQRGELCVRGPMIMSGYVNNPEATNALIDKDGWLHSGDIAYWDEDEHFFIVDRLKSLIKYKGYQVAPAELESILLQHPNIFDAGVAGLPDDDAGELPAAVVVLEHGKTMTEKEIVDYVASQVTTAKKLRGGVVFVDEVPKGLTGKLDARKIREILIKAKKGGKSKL

| SMILES | activity change, negative = inhibition | Potency |
| --- | --- | --- |
| O=[N+]([O-])c1cc(-c2nc(-c3ccccc3)no2)ccc1NCc1ccco1 | -8.68% (inactive) |  |
| Cc1cc(C(=O)Nc2ccc(C)c(S(=O)(=O)N3CCOCC3)c2)c2ccccc2n1 | -0.289% (inactive) |  |
| COc1cc(OC)c(NC(=O)c2cnc(N3CCCC3)nc2C)cc1Cl | 2.64% (inactive) |  |
| O=C(O)c1ccc(N=NN2CCOCC2)cc1 | 1.54% (inactive) |  |
| O=c1[nH]c(N2CCOCC2)nc2ccccc12 | -0.212% (inactive) |  |
| CCCCn1c(CNC(=O)C23CC4CC(CC(C4)C2)C3)nnc1SCC(=O)Nc1ccc(C)cc1 | -12.5% (inactive) |  |
| COc1cc(OC)cc(C(=O)NCCSCc2ccco2)c1 | 1.79% (inactive) |  |
| Cc1nc(SCC(=O)Nc2ccc(C(=O)O)cc2)n[nH]1 | -0.704% (inactive) |  |
| CCN(CC)C(=O)CSc1nc2cc3c(cc2c(=O)n1CCCC(=O)NCc1ccc2c(c1)OCO2)OCO3 | -12.4% (inactive) |  |
| COc1cc(SC)ccc1C(=O)NCCOc1ccccc1Cl |  | 6.01 µM (active) |
| COc1ccc(C(=O)OCC(=O)NC(=O)CCSc2ccccc2)cc1 | -10.5% (inactive) |  |
| CCOc1ccccc1NC(=O)Cn1c(=O)n(Cc2ccccc2)c(=O)c2c(C)c(C(=O)N(C)C)sc21 | 2.47% (inactive) |  |
| COC(=O)C1=CO[C@@H](O[C@@H]2O[C@H](CO)[C@@H](O)[C@H](O)[C@H]2O)C2C1C[C@H](O)[C@@H]2C (some centres not stated) | -0.138% (inactive) |  |
| COc1ccc(N2CCN(C(=O)c3ccccc3NC(=O)C3=C(C)OCCS3)CC2)cc1 | 1.81% (inactive) |  |
| Cc1ccc(-c2nnc3c4ccccc4c(C)nn23)cc1NC(=O)c1cccc(Br)c1 | 3.27% (inactive) |  |
| COc1ccccc1CNC(=O)C(Cc1ccccc1)NS(=O)(=O)c1ccc2c(c1)oc(=O)n2C (configuration not stated) | -2.22% (inactive) |  |
| CCOc1ccccc1NC(=O)Cn1c(=O)n(-c2cccc(C)c2)c(=O)c2c1c1cc(OC)ccc1n2C | 1.32% (inactive) |  |
| Cc1ccccc1C(=O)N1CCC(C(=O)Nc2ccc(S(=O)(=O)N(C)C(C)C)cc2)CC1 | -2.3% (inactive) |  |
| Cc1cc(C)cc(NC(=S)NCCc2c[nH]c3ccccc23)c1 | -0.441% (inactive) |  |

| SMILES | activity change, negative = inhibition | Potency |
| --- | --- | --- |
| CC(C)c1ccc(Nc2ncccc2C#N)cc1 |  | 15.1 µM (active) |
| COCCCNC(=S)N(CCN(C)C)Cc1cc2cc3c(cc2[nH]c1=O)OCCO3 | -3.26% (inactive) |  |
| CC(=O)Oc1cccc(C(=O)Nc2ccccc2NC(=O)c2cccc(OC(C)=O)c2)c1 | -0.563% (inactive) |  |
| CN(C)/N=C/c1cn(-c2ccccc2)nc1-c1cccnc1 | -19.8% (inactive) |  |
| CCOC(=O)c1cc(C)sc1NC(=O)C1CCC1 | 1.17% (inactive) |  |
| CN(Cc1cc2cc(F)ccc2[nH]1)Cc1nc(-c2cnccn2)no1 | 1.36% (inactive) |  |
| O=C(CSc1nnc(Nc2ccccc2)s1)Nc1cccnc1Cl |  | 16.9 µM (active) |
| O=C(/C=C(O)/C=C/c1ccc(O)cc1)/C=C/c1ccc(O)cc1 | -22.6% (inactive) |  |
| Cc1cccc(N2CCN(C(=O)c3ccc(Nc4nc5ccccc5n5nnnc45)cc3)CC2)c1C | -9.44% (inactive) |  |
| CCc1ccc(NC(=O)CSc2nc3c([nH]c4ccccc43)c(=O)n2-c2cccc(OC)c2)cc1 | -3.31% (inactive) |  |
| NC1=NC(=O)S/C1=C\c1ccc(O)cc1 | -7.93% (inactive) |  |
| CCCn1c(NCc2ccccc2F)nc2ccccc21 |  | inactive |
| CC(C)NC(=O)C1CCC(Cn2c(=O)c3sccc3n(Cc3ccc(F)cc3)c2=O)CC1 (configuration not stated) | -0.0077% (inactive) |  |
| CC(=O)Nc1cccc(/C(C)=N/NC(=O)c2c(-c3ccccc3Cl)noc2C)c1 | -2.43% (inactive) |  |
| CCOc1cc(/C=C2\SC(N3CCCCC3)=NC2=O)ccc1O |  | 10.7 µM (active) |
| Cc1cccc(NC(=O)N2CCN(C)c3ncccc32)c1C | -3.65% (inactive) |  |
| COc1cccc(/C=C2\C=C(c3ccc(C)cc3)OC2=O)c1OC(C)=O |  | 15.1 µM (active) |
| COC(=O)c1cc(S(=O)(=O)N2CCN(c3cc(Cl)ccc3C)CC2)c[nH]1 | -8.69% (inactive) |  |
| Cc1nc2cc(NC(=O)Nc3cccc(F)c3)ccc2n1C |  | 0.757 µM (active) |

| SMILES | activity change, negative = inhibition | Potency |
| --- | --- | --- |
| CNS(=O)(=O)c1cccc(C(=O)OCC(=O)N2c3ccccc3NC(=O)C2(C)C)c1 | 8.6% (inactive) |  |
| O=C(CNC(=O)c1ccc(F)cc1)c1ccccc1 |  | 19 µM (active) |
| Cc1cc(C)n(CCC(=O)N2CCN(S(=O)(=O)c3ccc(C)c(C)c3)CC2)n1 | 0.684% (inactive) |  |
| O=C(NC1(C(F)(F)F)N=C(c2ccccc2)N(C2CCCCC2)C1=O)c1ccccc1F (configuration not stated) | -5.4% (inactive) |  |
| CCN(C(=O)COC(=O)c1c(C)nn(-c2ccccc2)c1Cl)c1c(N)n(Cc2ccccc2)c(=O)[nH]c1=O | -0.736% (inactive) |  |
| CCOc1ccc(NC(=O)C2CCCN(C(=O)Nc3ccccc3)C2)cc1 (configuration not stated) | -2.4% (inactive) |  |
| CSCC[C@H](NC(=O)OC(C)(C)C)C(=O)N/N=C/c1cc2ccc(C)cc2nc1Cl | 1.83% (inactive) |  |
| CCn1nc(C)c(/C=N/NC(=O)Cc2ccc(Cl)cc2)c1C |  | 15.1 µM (active) |
| O=C1CC(c2ccccc2)=NN1c1ccc([N+](=O)[O-])cc1 |  | 13.5 µM (active) |
| COC(=O)c1cc2c(N)c(C(=O)c3ccc(Cl)cc3)sc2nc1C(OC)OC | -11.4% (inactive) |  |
| CN(C)c1ccnc(Nc2ccc(F)cc2)c1C#N | 1.3% (inactive) |  |
| CCc1ccc(-c2nn(-c3ccccc3C)cc2C(=O)N2CCN(C3CCS(=O)(=O)C3)CC2)cc1 (configuration not stated) | 2.23% (inactive) |  |
| COc1ccc(NC(=O)CSc2nc3ccccc3[nH]2)cc1 | -17.5% (inactive) |  |
| Cc1nnc(SCc2ccc(C(=O)c3ccc(Cl)cc3)o2)n1-c1ccccc1 |  | 15.1 µM (active) |
| O=C(NC(=S)Nc1ccc(S(=O)(=O)N2CCOCC2)cc1)c1ccccc1[N+](=O)[O-] | 2.74% (inactive) |  |
| Cc1cccc(OCCCC(=O)Nc2sc3c(c2C(N)=O)CCC(C)C3)c1 (configuration not stated) | -8.63% (inactive) |  |
| COc1cc(/C=N/NC(=O)c2cccnc2)ccc1OC(=O)c1cccc(Br)c1 | 0.287% (inactive) |  |
| CCOCCCN(C(=O)Cn1nnc(-c2ccc(OC)c(OC)c2)n1)C(CC)C(=O)NC1CCCC1 (configuration not stated) | -2.8% (inactive) |  |
| CCCCNC(=O)c1ccc2c(c1)NC(=O)C(C(C)C)N2 (configuration not stated) | -6.51% (inactive) |  |
